Screening data from PubChem.
The list is not random: actives were taken first. Their share in the collection is about 7.3%.
AmpC inh detg: inhibitors of E. coli AmpC beta-lactamase with detergent; AmpC hydrolysis of nitrocefin, absorbance 480 nm, 0.01% Triton; Potency, µM (highest dose often 114 µM), for inactives: top-dose activity change, negative = inhibition, actives largely listed as inhibitors; P00811; 0.041% of 370,000 active;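 note: potency is the fitted concentration of half-maximal effect; 0% = no-compound wells and -100% = no-enzyme wells; nearly all actives have a fitted effect of over 25% in size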
Target sequence (P00811 whole entry, looked up): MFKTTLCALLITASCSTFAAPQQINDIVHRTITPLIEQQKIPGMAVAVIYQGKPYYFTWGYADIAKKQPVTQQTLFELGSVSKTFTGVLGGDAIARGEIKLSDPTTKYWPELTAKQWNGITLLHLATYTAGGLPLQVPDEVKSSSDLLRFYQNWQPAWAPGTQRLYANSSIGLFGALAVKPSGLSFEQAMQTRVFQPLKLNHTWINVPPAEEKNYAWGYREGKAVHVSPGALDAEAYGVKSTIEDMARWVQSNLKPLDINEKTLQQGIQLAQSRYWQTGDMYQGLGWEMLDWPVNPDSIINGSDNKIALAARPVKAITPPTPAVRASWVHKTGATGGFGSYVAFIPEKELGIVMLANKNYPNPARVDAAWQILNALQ
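20 mM phosphate pH 7.0 + 0.01% (detergent screen) or 0.0001% Triton X-100; 5.3 nM AmpC reagent; cpd preinc 15 min RT; nitrocefin (800 uM stock) to start; A480 q20 s × 4 min; Activity was normalised to no-enzyme and no-compound control wells.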
HCMV inh: human cytomegalovirus inhibition; 4.5% of 410,000 active; activity change, negative = inhibition, % at 57.5 µM; HFF cells, HCMV-luciferase reporter, 72 h; stronger effect = lower value; AID 1259415; in the data active = activity change below about -60%; inconclusive = no clear call, values can overlap the other calls; inactive = above about -39%
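Luciferase read-out from HCMV-luciferase-infected HFFs (MOI 1 PFU/cell) 72 h post infection at 37C; compounds added after 16 h cell attachment; activity normalized between buffer-only basal and Salinomycin (10uM) inhibitor controls.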
AmpC inh no detg: blocks E. coli AmpC beta-lactamase in detergent-free assay; Potency, µM (titrated, usually from 57.1 µM), inactives show at the highest dose activity change, negative = inhibition, usual class: inhibitors; 0.52% of 330,000 active; AmpC nitrocefin hydrolysis, absorbance 480 nm, 0.0001% Triton; P00811;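 note: potency is the fitted concentration of half-maximal effect; plate controls were no compound for no effect and no enzyme for full effect; nearly all actives have a fitted effect of over 20% in size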
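AmpC (5.3 nM in the dispensed reagent) in 20 mM phosphate pH 7.0 with 0.01% (detergent screen) or 0.0001% Triton X-100 was preincubated with compounds for 15 min at room temperature. Nitrocefin was then added from an 800 uM solution, and hydrolysis was followed at 480 nm.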
FMDV inh: foot and mouth disease virus antiviral activity. FMDV antiviral cell-based qHTS. Potency, µM (titrated, usually from 57.9 µM), for the others: at the top dose activity change, negative = inhibition, most hits filed as inhibitors. 1.2% of 410,000 active; calls by dose curve; tested in HEK293T cells; note: read-out not given here; potency is the fitted concentration of half-maximal effect; nearly all actives have a fitted effect of over 45% in size
HCV inhibitor: inhibitors of hepatitis C virus infection; Huh7.5.1 HCVcc-Cre infection, luciferase reporter, 44 h; Potency, µM (doses to about 41.8 µM), for inactives: top-dose activity change, negative = inhibition, actives largely listed as inhibitors; 3.4% of 340,000 active; note: potency is the fitted concentration of half-maximal effect
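Cells (1,000/well) were plated 4 h before compound, then infected with HCVcc-Cre virus (~0.5 moi). After 44 h further culture, infection was read as luciferase luminescence following a 15 min substrate incubation at room temperature.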
Numbers without * were called inactive; [ ] = another dose, or the depositor's remark. Unless noted, calls come from the whole dose curve; as a rule, active = well fitted curve in the direction sought with a large enough effect; inconclusive = small, poorly fitted or top-dose-only effect, or another doubt; inactive = no such curve, though single readings can be large; an effect the other way counts as inactive or inconclusive. Unless noted, % is set by controls: 0 for no effect and ±100 for the full control effect.

For Cc1ccc(O)c(-c2ccnc3cc(-c4ccc(Cl)cc4)nn23)c1 the results were AmpC inh detg -1.9%, HCMV inh 6.2 and FMDV inh -5.7%.
O=C(NCCCCc1ccccc1)c1nn(-c2ccccc2)nc1CO was read as AmpC inh detg -7.2%, HCMV inh -7.8 and FMDV inh inconclusive.
For CN(C)S(=O)(=O)N1CCN(C(=O)N2CCOCC2)CC1 the results were AmpC inh detg 2.8%, HCMV inh -100.6*, AmpC inh no detg -20.4% and HCV inhibitor 11.3%.
COc1ccc(CCNC(=O)c2ccc3c(c2)N=C(C)c2cc(C)ccc2S3)cc1OC was read as AmpC inh detg 18.6%, HCMV inh -20.6 and FMDV inh inconclusive.
Screening Oc1ccccc1/C=N/Nc1ncc(Br)cn1 returned AmpC inh detg -10.6%, HCMV inh -98.1*, AmpC inh no detg -21.2%, FMDV inh 49.4% and HCV inhibitor inconclusive.
`CCOC(=O)N1CCN(C(=O)c2ccc3c(c2)N(C)C(=O)/C(=C\c2ccc(OCC)c(OC)c2)S3)CC1` gave AmpC inh detg 5.6%, HCMV inh inconclusive, AmpC inh no detg 213.5%, FMDV inh 35.5µM* and HCV inhibitor 10µM*.
Screening CC(=O)NC(c1ccc(C)cc1)c1cc([N+](=O)[O-])c2cccnc2c1O (stereo unspecified) returned AmpC inh detg 5.3%, HCMV inh -98.9*, AmpC inh no detg -17.1%, FMDV inh 0.0% and HCV inhibitor inconclusive.
For O=C(NC(=O)c1cccc(F)c1)Nc1ccc(-c2cc(C(F)(F)F)nn2-c2ccccc2)cc1 the results were AmpC inh detg -2.4%, HCMV inh 1.5 and FMDV inh 0.0%.
For CC(C)NC(=O)N1CCCN(c2nc3ccc(Cl)cc3s2)CC1 the results were AmpC inh detg -4.4%, HCMV inh inconclusive, AmpC inh no detg 52.2%, FMDV inh -27.2% and HCV inhibitor 3.98µM*.
For CCCOc1ccc(Nc2nc(SC)ncc2C(=O)OCC)cc1 the results were AmpC inh detg 15.9%, HCMV inh 15.9 and FMDV inh -3.9%.
For CCn1ccc2cc(S(=O)(=O)N3CCC(C(=O)NCCc4ccc(SC)cc4)CC3)ccc21 the results were AmpC inh detg -6.1%, HCMV inh 13.1 and FMDV inh -19.3%.
For O=c1cc(CSc2nnc(-c3cccs3)n2Cc2ccccc2)nc2sc3ccccc3n12 the results were AmpC inh detg -0.9%, HCMV inh -93.3*, AmpC inh no detg -19.3%, FMDV inh 15.8µM* and HCV inhibitor inconclusive.
Screening CCN(CC)C(=O)c1ccc(NC(=O)c2ccc3c(c2)NC(=O)CS3)cc1 returned HCMV inh 113.0, AmpC inh no detg -25.0%, FMDV inh 1.1% and HCV inhibitor -1.1%.
`CCN1CCN(C(c2ccc(C(F)(F)F)cc2)c2ccc3cccnc3c2O)CC1` (stereo unspecified) gave AmpC inh detg -4.7%, HCMV inh -84.8*, AmpC inh no detg 81.5%, FMDV inh inconclusive and HCV inhibitor 7.08µM*.
Screening COc1ccc(Cl)cc1C(=O)NNC(=O)CCNS(=O)(=O)c1ccccc1 returned HCMV inh 32.3, AmpC inh no detg -7.8%, FMDV inh 7.0% and HCV inhibitor -2.9%.
Cc1ccc(N2C(=O)/C(=C/N3CCN(C(=O)c4ccco4)CC3)C(=O)NC2=S)cc1C was read as AmpC inh detg -5.3%, HCMV inh -101.0*, AmpC inh no detg -33.9%, FMDV inh -0.1% and HCV inhibitor -4.1%.
COC(=O)[C@]12CCCCC=C1N(Cc1ccc(Cl)cc1Cl)C(=O)[C@H](CC(=O)NCC1CCCCC1)C2 was read as HCMV inh 13.7 and FMDV inh 10.3%.
